# Screens (PubChem BioAssay)
# In the library only some 4.2% were active in any assay of this set; here they are far more common.
# SMARCA2 act: increases SMARCA2 function in MMTV reporter cells; MG213 cells, MMTV-luciferase reporter, dexamethasone, overnight; activation, % at 9.1 µM; 370,000 compounds, 1% hits; AID 652017; in the data active means activation above about 7.8%;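 further: 0% = vehicle wells and 100% = reference activator wells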
# DAX1 inh: inhibitors of DAX1 repression of SF-1 activated StAR promoter; AID 652010; inhibition, % at 6.8 µM; HEK293T StAR-luciferase reporter, SF-1/DAX-1 repression relief; 370,000 compounds, 1.1% hits;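 active means inhibition above the mean over all tested compounds plus 3 SD, cut at about 3.6% in these data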;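 further: 0% = DAX-1 cells with DMSO and 100% = cells lacking DAX-1 with DMSO; higher inhibition means more luminescence from relief of DAX-1 repression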
# hgDAF-12 ag: agonists of H. glycines DAF-12 nuclear receptor | HEK293 GAL4-hgDAF12 UAS-luciferase reporter, agonist luminescence; normalized to butyrate control | activation, % at 6.8 µM | AID 687014 | 370,000 compounds, 1.8% hits;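 active means activation above a cutoff set at the mean of all screened compounds plus 3 SD, cut at about 10% in these data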;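 further: 0% = DMSO wells and 100% = sodium butyrate wells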
# ssDAF12 agonist: activators of S. stercoralis DAF-12 nuclear receptor | activation, % at 6.8 µM | AID 652126 | HEK293 ssDAF-12/GRIP1 lit1-tk-luc reporter, luminescence; % of 3 µM dafachronic acid response | 370,000 compounds, 1% hits;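 active means activation above the mean over all tested compounds plus 3 SD, cut at about 0.9% in these data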;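 further: 0% = DMSO-only wells and 100% = 3 µM delta7-dafachronic acid wells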
# hcDAF-12 act: H. contortus DAF-12 activation, primary screen | activation, % at 6.8 µM | 370,000 compounds, 1.4% hits | HEK293 hcDAF-12 lit1-tk-luc reporter, luminescence; 0% DMSO, 100% Δ7-dafachronic acid;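 active means activation above the mean of all tested compounds plus 3 SD, cut at about 5.5% in these data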;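 further: 100% = response to 3 µM Δ7-dafachronic acid high control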
# DAX1 conf: confirmation of human DAX1 (NR0B1) inhibitors; HEK293T StAR-promoter luciferase reporter, SF-1/DAX-1 repression; inhibition, % at 6.8 µM; shares compounds with DAX1 inh; 2,400 compounds, 87% hits;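 active means inhibition above the average of every tested compound plus 3 SD, cut at about 3.8% in these data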;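 further: 0% = DAX-1 cells with DMSO and 100% = no DAX-1 control cells with DMSO; active compounds raise luminescence by relieving repression of the StAR reporter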
# Target sequence (P51843 whole entry, looked up): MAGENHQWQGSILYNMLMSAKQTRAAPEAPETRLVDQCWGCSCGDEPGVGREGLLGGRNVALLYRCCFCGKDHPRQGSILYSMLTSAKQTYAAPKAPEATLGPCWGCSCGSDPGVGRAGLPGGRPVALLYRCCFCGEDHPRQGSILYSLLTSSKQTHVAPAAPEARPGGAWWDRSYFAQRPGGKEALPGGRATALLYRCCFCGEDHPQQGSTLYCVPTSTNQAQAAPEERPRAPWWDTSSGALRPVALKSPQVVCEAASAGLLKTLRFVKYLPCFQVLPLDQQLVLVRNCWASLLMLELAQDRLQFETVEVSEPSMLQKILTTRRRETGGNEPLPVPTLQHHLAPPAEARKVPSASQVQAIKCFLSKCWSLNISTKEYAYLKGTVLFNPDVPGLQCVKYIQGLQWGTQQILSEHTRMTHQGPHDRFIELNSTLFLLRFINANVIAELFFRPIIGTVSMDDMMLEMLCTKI
# SF1 mutant ctr: counter-screen for DAX1 inhibitors: nonselective inhibitors with SF-1 AF2 mutant; shares compounds with DAX1 inh; HEK293 StAR-luciferase, luminescence; inhibition, % at 6.8 µM; 2,400 compounds, 78% hits;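 active means inhibition above the mean of all tested compounds plus 3 SD, cut at about 3% in these data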;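 further: 0% = DAX-1 transfected cells with DMSO and 100% = cells without DAX-1 with DMSO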
# SMARCA2 conf: confirmation of SMARCA2 (BRM) function activators. shares compounds with SMARCA2 act. MG213 cells, MMTV-luciferase with dexamethasone, luminescence, overnight; MG213 cells expressing E1A, Rb sequestered; DMSO wells 0%, reference activator 100%. activation, % at 9.1 µM. 3,500 compounds, 30% hits. AID 652260;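 active means activation above its plate's cutoff, the mean activation of tested wells plus 3 SD, cut at about 7.9% in these data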
# GAL4-VP16 Luc: GAL4-VP16 reporter activation counter-screen; shares compounds with SMARCA2 act; AID 686939; activation, % at 9.1 µM; 3,500 compounds, 41% hits; HEK293 GAL4-VP16 pG5luc reporter, luciferase luminescence; scaled: DMSO wells 0%, SAHA wells 100%;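 active means activation above the solvent-only control well mean plus 3 SD, averaged across control plates, cut at about 5.2% in these data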
# * marks the source's active call; other numbers are inactive results; · = no result shown.
SMILES,SMARCA2 act,DAX1 inh,hgDAF-12 ag,ssDAF12 agonist,hcDAF-12 act,DAX1 conf,SF1 mutant ctr,SMARCA2 conf,GAL4-VP16 Luc
Cc1cnc(NC(=O)Nc2ccc(Cl)cc2)s1,12.3*,6.0*,8.2,0.0,5.8*,14.4*,6.8*,8.3*,11.4*
c1ccc(-c2ccccc2-c2nc(-c3cccnc3)no2)cc1,-1.9,-1.3,-1.0,-1.0,-2.1,·,·,·,·
C#CCOCCOCCOCCNc1nc(N2CCN(C(=O)[C@H](Cc3ccc(O)cc3)n3cc([C@@H](N)CC(C)C)nn3)CC2)nc(N2CCN(C(=O)[C@H](Cc3cc4ccccc4[nH]3)n3cc([C@@H](N)CC(C)C)nn3)CC2)n1,-0.6,-0.2,3.8,-0.3,3.6,·,·,·,·
O=C(O)c1[nH]c2ccccc2c1NS(=O)(=O)c1ccc(F)cc1,-0.9,0.3,5.1,0.7,4.8,·,·,·,·
CCOC(=O)c1nn(-c2ccc3c(c2)OCCO3)cc1O,11.1*,8.0*,12.9*,-0.6,3.0,9.7*,5.7*,8.3*,12.3*
CC[C@@]1(c2ccc(C)cc2)C(=O)N(C(=O)OC(C)C)N1C(=O)OC(C)C,-4.2,-2.2,1.6,-0.6,-2.4,·,·,·,·
Cc1nc2cc(NC(=O)N3c4ccccc4CC3C)ccc2o1 (stereo unspecified),9.6*,5.2*,6.2,1.2*,6.0*,6.8*,4.1*,14.0*,12.5*
COCCN1Cc2cc(C(=O)OC)c3c(c2C1=O)c1cc(OC)ccc1n3S(=O)(=O)c1ccc(F)cc1,-0.6,-0.4,-3.2,-0.6,-1.2,·,·,·,·
CC1(C(=O)Nc2cnc3ccccc3c2)CCN1Cc1ccc(-c2ccccc2)o1 (stereo unspecified),0.1,-0.6,3.5,-1.2,-0.3,·,·,·,·
Cc1cc2oc(C(=O)Nc3nonc3C)c(C)c2cc1C,8.9*,7.8*,8.4,-0.7,3.7,13.4*,7.2*,7.3,11.0*
Nc1c(C(=O)C2CC2)sc2nc3c(cc12)CCC3,8.5*,4.7*,11.1*,0.3,4.0,9.8*,10.0*,13.1*,9.7*
Cc1csc(NC(=O)c2cc(C)on2)n1,10.6*,7.0*,6.5,0.2,0.3,6.8*,5.9*,4.1,7.5*
CCCc1nc2c3ccccc3ccn2c1CC(C)(C)C,-3.2,0.4,-0.2,-0.2,2.0,·,·,·,·
CCCCc1c(-c2ccccc2OC)ncn1CCc1ccccc1,-2.8,-0.6,-2.6,-1.5,-2.6,·,·,·,·
CCCCOCC1CN(CCCC)S(=O)(=O)c2c(cccc2N(C)S(=O)(=O)c2ccc(C)cc2)O1 (stereo unspecified),-1.1,-1.8,5.0,-1.7,-1.4,·,·,·,·
CN(C(=O)C1CCC(=O)N(Cc2cccc(F)c2)C1)C1CCCCC1 (stereo unspecified),9.1*,5.2*,8.4,0.5,0.4,4.0*,2.3,10.9*,12.6*
O=C(NN=Cc1ccc2c(c1)OCO2)c1ccccc1,11.4*,5.3*,9.6,0.7,6.0*,11.3*,5.8*,8.7*,8.4*
CC(=O)c1ccc(N2C(=O)C3C(C2=O)C(C(=O)c2ccc(Cl)cc2)N2CCCC32)cc1 (stereo unspecified),3.0,0.7,-1.2,-1.0,1.1,·,·,·,·
CC(C)Oc1ccc(C(=O)Nc2ccc(N3CCCCC3)cc2)cc1,0.8,-0.2,1.0,-0.5,1.5,·,·,·,·
O=C(Nc1ccc([N+](=O)[O-])cc1)OC1CCS(=O)(=O)C1 (stereo unspecified),-4.4,-0.5,1.9,-0.5,-0.9,·,·,·,·
CCc1ccc(/C=N/Nc2ncnc3nc[nH]c23)cc1,8.3*,5.2*,10.9*,-0.7,3.2,14.1*,1.0,6.0,13.0*
Cc1ccc(OCc2cc(C(=O)N3CCN(c4ccccc4)CC3)no2)cc1C,13.4*,5.8*,12.9*,-0.1,3.9,10.8*,6.5*,5.5,6.4*
